Most compounds without a hit are left out; they make up all but 1.4% or so of the library.
Sa ugtP lethal = kills S. aureus RN4220 lacking UgtP | S. aureus RN4220 ugtP deletion, OD600 growth, 16 h | growth inhibition, % (concentration not given with the values) | AID 1259309 | 0.54% of 330,000 active; in the data active means growth inhibition above about 68%
Sa RN4220 lethal = S. aureus RN4220 growth inhibition | OD600, 16 h | inhibition, % (no concentration beside the values) | 0.33% of 330,000 active | AID 1259311; in the data active means inhibition above about 85%
PrPC surface inh = reduces human prion protein on the cell surface. cell surface PrPC, TR-FRET read-out. AID 720596. inhibition, % at 13.8 µM. P04156. 0.43% of 370,000 active; in the data active means inhibition above about 24%
3CLpro inhibitor = SARS-CoV 3CLpro protease inhibition; recombinant SARS-CoV 3CLpro, quenched FRET peptide cleavage; inhibition, % at 6 µM; 0.14% of 290,000 active; in the data active means inhibition above about 12%
BJeLR lethal = kills HRASV12-expressing BJeLR cells. BJeLR (HRASV12) viability, CellTiter-Glo ATP luminescence, 48 h. 0.17% of 300,000 active. inhibition, % (concentration not given with the values). AID 1554; in the data active means inhibition above about 50%; inconclusive means no clear call, values can overlap the other calls
VHR inh abs = inhibitors of human VHR1 phosphatase (DUSP3). P51452. recombinant VHR phosphatase, pNPP absorbance. inhibition, % at 13.3 µM. 0.52% of 290,000 active. AID 1654; in the data active means inhibition above about 50%
PrPC confirm = cell surface PrPC inhibition, TR-FRET confirmation; shares compounds with PrPC surface inh; cell surface PrPC level; inhibition, % at 13.8 µM; 65% of 1,500 active; AID 743200; in the data active means inhibition above about 25%
LD9 cytotox = kills or reduces viability of LD9 cells in PrPc counter-screen; shares compounds with PrPC surface inh; LD9 cells cytotoxicity, luminescence viability; inhibition, % at 13.8 µM; 29% of 1,500 active; AID 743201; in the data active means inhibition above about 9.5%
A number is an active result; – = inactive; ? = inconclusive; · = not tested or not shown.

SMILES	Sa ugtP lethal	Sa RN4220 lethal	PrPC surface inh	3CLpro inhibitor	BJeLR lethal	VHR inh abs	PrPC confirm	LD9 cytotox
COc1cccc2sc(Nc3nc(-c4ccncc4)cs3)nc12	–	–	28	–	–	–	–	27
Cc1ccc(NC(=O)CSc2ncnc3ccccc23)cc1S(=O)(=O)N1CCCCCC1	–	–	67	–	–	–	77	–
Cc1ccc(C)c(NC(=O)c2nnn(Cc3ccccc3)c2N)c1	–	–	27.4	–	–	–	–	–
COc1ccc(Cl)cc1C(=O)Nc1cccc(-c2ccc3nncn3n2)c1	–	–	82.6	–	–	–	87.6	–
CNCC1Oc2c(NS(=O)(=O)c3ccccc3)cccc2C(=O)N(C(C)CO)CC1C (centres undefined)	–	–	·	·	·	·	·	·
Cc1nnc(NC(=O)c2cc(S(=O)(=O)N(C)C)ccc2N2CCCC2)s1	–	–	25	·	·	·	–	–
COc1cc(CN2CCN(Cc3cccc(OC)c3OC)CC2)cc(OC)c1	–	–	28	–	–	–	–	–
BrC(=C\c1ccccc1)/C=N/n1cnnc1	·	·	34	–	–	–	–	37
N#CCC(N)=C(C#N)C#N	–	–	61	–	–	–	–	–
CC1=CC2OC3CC4OC(=O)C=CC=CC(=O)OCCC(C)C(O)C(=O)OCC2(CC1)C4(C)C31CO1 (centres undefined)	·	·	81.9	·	·	·	93.5	69.0
O=C(Cc1ccc(-n2c(=O)c3ccccc3n(Cc3ccccc3F)c2=O)cc1)NCC1CCCO1 (centres undefined)	–	–	67	–	–	–	–	–
NC(=O)c1ccc2c(=O)n3c(-c4cc(Cl)c(N)c(Cl)c4)csc3nc2c1	–	–	32	·	–	–	–	–
COC(=O)C1=C(c2ccc(OC(F)(F)F)cc2)CC2CCC1N2C(=O)N1CCOCC1 (centres undefined)	–	–	·	·	·	·	·	·
O=C(O)CCCCCN1C(=O)C(O)=C(C(=O)C=Cc2ccccc2)C1c1ccccc1[N+](=O)[O-] (centres undefined)	–	–	·	·	·	·	·	·
O=C1C2C(c3ccccc3)C=CC(c3ccccc3)C2C(=O)N1c1ccncc1 (centres undefined)	–	–	–	–	–	–	·	·
CC(Oc1ccc(Cl)cc1Cl)C(=O)Nc1ccc(S(=O)(=O)Nc2cnc3ccccc3n2)cc1 (centres undefined)	–	–	·	–	–	–	·	·
O=C(NC1CCCCCCC1)c1cc(COc2ccc3ncccc3c2)on1	–	–	28.4	–	–	–	–	17.6
O=C(N/N=C/c1ccc(O)cc1)c1ccc(COc2cc(Cl)ccc2Cl)o1	·	·	27	–	–	–	30	–
COc1ccc(C2C3C(=O)N(C(C)(C)C)C(=O)C3[C@]3(Cc4ccccc4)C(=O)N(c4cccc(Cl)c4)C(=O)N23)cc1 (some centres undefined)	–	–	·	·	·	·	·	·
Cc1cc(C)c(NC(=O)c2cn3c4c(c(N5CCN(C)CC5)c(F)cc4c2=O)OCC3C)c(C)c1 (centres undefined)	–	–	–	–	–	–	·	·
COC(=O)C1=C(c2ccc(F)cc2OCc2ccccc2)CC2CCC1N2C(=O)NCc1ccc([N+](=O)[O-])cc1 (centres undefined)	–	–	·	·	·	·	·	·
CCOC(=O)c1ccc2c(c1)n(CC)c(/C=C/N(C)c1ccccc1)[n+]2CC	–	–	–	–	–	–	·	·
Cc1onc(-c2ccccc2)c1C(=O)Oc1cccnc1	–	–	30	–	–	–	–	–
COc1ccccc1Cn1c(=S)[nH]c2ccc(F)cc2c1=O	–	–	108	–	–	–	131	–
COc1ccc(C2C3C(=O)N(C(C)(C)C)C(=O)C3[C@]3(C)C(=O)N(c4cccc(Cl)c4)C(=O)N23)cc1 (some centres undefined)	–	–	·	·	·	·	·	·
O=C(Nc1ccc(N2CCN(C(=O)c3ccccc3)CC2)c(Cl)c1)c1ccc(Br)o1	–	–	33	–	–	–	41	24
O=C1C=C(c2ccc3cc[nH]c3c2)CC(c2ccc3c(c2)OCO3)C1 (centres undefined)	–	–	·	·	·	·	·	·
O=C(NC(Cc1ccccc1)C(=O)O)OCc1ccccc1 (centres undefined)	–	–	–	–	–	–	·	·
Cc1nc2ccc(Br)cc2c(-c2ccccc2)c1C(=O)O	·	·	62	–	–	–	82	–
O=C(COC(=O)C=Cc1ccc(Cl)cc1Cl)NCCC1=CCCCC1	–	–	·	·	·	·	·	·

Assay outcomes from PubChem.
